The list is not random: actives were taken first. Their share in the collection is about 31%.
CYP2C9 inhib: inhibitors of human CYP2C9; P11712; CYP2C9 Supersomes, luciferin-H conversion, luminescence; inhibition, % at 5 µM; 96,000 tested, 20% active; AID 777;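 active means blocking of liver enzyme CYP2C9 beyond about 50% at 5 µM, limit read from the data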
CYP2C9 activ: increases human cytochrome P450 2C9 activity. P11712. recombinant CYP2C9, luciferin-H conversion, luminescence; active compounds read high; factor 1 = untreated enzyme, 0 = blocked. activation factor at 5 µM. 96,000 tested, 1.4% active;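 active means activation factor of 2 or more for CYP2C9 at a 5 µM dose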;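 further: 0 = sulfaphenazole-blocked wells and 1 = vehicle-only wells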
CYP2C19 inhib: human CYP2C19 inhibition | P33261 | CYP2C19 Supersomes, luciferin-H EGE luminescence, 30 min | inhibition, % at 5 µM | 96,000 tested, 21% active | AID 778;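 active means CYP2C19 inhibition above a set limit at 5 µM in the primary screen, cut at about 50% in these data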;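 further: plate controls were negative control wells for no effect and 2.5 mM tranylcypromine positive control for full effect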
PLAP activator: human PLAP activation; activation fold at 20 µM; P05187; purified PLAP enzyme, luminescent substrate read-out; active compounds read high; 96,000 tested, 1.2% active; in the data active means activation fold above about 2
Target sequence (P05187 whole entry, looked up): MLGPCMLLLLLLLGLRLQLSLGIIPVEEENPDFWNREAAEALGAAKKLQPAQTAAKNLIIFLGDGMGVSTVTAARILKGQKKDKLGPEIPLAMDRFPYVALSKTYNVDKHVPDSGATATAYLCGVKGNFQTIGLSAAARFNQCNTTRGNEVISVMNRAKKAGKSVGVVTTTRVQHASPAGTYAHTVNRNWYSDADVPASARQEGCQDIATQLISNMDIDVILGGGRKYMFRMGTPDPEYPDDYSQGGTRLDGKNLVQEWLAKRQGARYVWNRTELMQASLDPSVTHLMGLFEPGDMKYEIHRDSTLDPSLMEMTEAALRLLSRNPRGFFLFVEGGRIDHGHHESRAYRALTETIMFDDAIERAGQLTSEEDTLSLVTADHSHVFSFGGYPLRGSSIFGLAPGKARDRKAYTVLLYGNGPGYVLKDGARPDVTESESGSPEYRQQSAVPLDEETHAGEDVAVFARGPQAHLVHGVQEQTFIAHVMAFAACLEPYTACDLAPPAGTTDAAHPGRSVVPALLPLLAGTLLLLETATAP
CYP2C19 act: increases human CYP2C19 enzyme activity; P33261; recombinant CYP2C19, luciferin-H EGE luminescence; active compounds read high; 0 = fully inhibited enzyme, 1 = untreated enzyme; activation factor at 5 µM; 96,000 tested, under 10 active; AID 1025;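 active means activation factor of at least 2 at 5 µM in the primary screen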;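 further: 0 = wells with 2.5 mM tranylcypromine and 1 = vehicle-only wells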
* marks the source's active call; other numbers are inactive results.

SMILES | CYP2C9 inhib | CYP2C9 activ | CYP2C19 inhib | PLAP activator | CYP2C19 act
CC(C)c1nnc(NC(=O)c2cnccn2)s1 | 13 | 0.9 | -7 | 1.2 | 1.1
N/C(Cc1ccc([N+](=O)[O-])cc1)=N\OC(=O)C(c1ccccc1)c1ccccc1 | 54* | 0.5 | 29 | 0.8 | 0.7
CNC(=O)CN(Cc1ccccc1)S(=O)(=O)c1ccccc1 | 14 | 0.9 | 59* | 0.9 | 0.4
Cc1cc(NC(=O)CS(=O)(=O)c2cn(Cc3cccc(F)c3)c3ccccc23)no1 | 72* | 0.3 | 57* | 0.8 | 0.4
CCCCOc1ccc(N2C(=O)CC(NCCc3ccc(S(N)(=O)=O)cc3)C2=O)cc1 (configuration not stated) | 45 | 0.6 | -1 | 2.1* | 1
Cc1cccn2c(=O)c3cc(C#N)c(=NC(=O)c4ccncc4)n(CCCOC(C)C)c3nc12 | 87* | 0.1 | 94* | 1.7 | 0.1
COc1ccc(Nc2oc(COc3ccccc3F)nc2C#N)cc1 | 60* | 0.4 | 54* | 1.4 | 0.5
CCSc1nnc(NC(=O)CSc2nnc(-c3c[nH]c4ccccc34)n2C)s1 | 76* | 0.2 | 30 | 1.2 | 0.7
CCc1nnc(SCc2cn3c(C)cc(C)nc3n2)n1N | -26 | 1.3 | -20 | 1.1 | 1.2
CCCCOc1cc(=O)[nH]c(=O)[nH]1 | -14 | 1.1 | -17 | 0.8 | 1.2
CCOC(=O)c1cccc(Nc2nc(-c3cccnc3)nc3ccccc23)c1 | 88* | 0.1 | 74* | 1.2 | 0.3
CCOc1ccc(NC(=O)N2CCC(NC(=O)c3ccco3)CC2)cc1 | -7 | 1.1 | -14 | 1.1 | 1.1
Cc1cc(C(=O)OCC(=O)N2c3ccccc3CC2C)c(C)o1 (configuration not stated) | 48 | 0.5 | 75* | 1.3 | 0.3
COc1ccc(C2CC(c3cccc(OC)c3OC)n3nnnc3N2)cc1 (configuration not stated) | 65* | 0.3 | 96* | 0.9 | 0
C=CCNC(=O)C12CC3(C)CC(C)(CC(C)(C3)C1)C2 | 10 | 0.9 | 54* | 1 | 0.5
CN(Cc1ccco1)C(=O)C(Cc1ccccc1)NS(=O)(=O)c1ccc2c(c1)CCC(=O)N2 (configuration not stated) | 71* | 0.3 | 56* | 1.7 | 0.4
COc1ccc2[nH]c3c(c2c1)CCn1c-3nc2ccccc2c1=O | 42 | 0.6 | 75* | 1 | 0.3
Cc1c(NC(=O)CSc2nc3ccccc3s2)c(=O)n(-c2ccccc2)n1C | 2 | 1 | 9 | 0.9 | 0.9
O=C(Nc1ccc(Cl)c(Cl)c1)OCc1cncs1 | 97* | 0 | 99* | 0.9 | 0
CCOC(=O)c1c(-c2ccc(C)o2)csc1NC(=O)CN(C)CC(=O)Nc1ccc(C)cc1 | 96* | 0 | 69* | 2.2* | 0.3
O=C(CSCc1nc2ccccc2[nH]1)N1CCN(c2ccc(F)cc2)CC1 | 46 | 0.5 | 48 | 1.9 | 0.5
O=C(N1CCN(c2ccccn2)CC1)N1c2ccccc2Sc2ccccc21 | 88* | 0.1 | 90* | 1 | 0.1
Cc1[nH]nc2ncc(C(=O)c3cc(Cl)cc(Cl)c3O)cc12 | 32 | 0.7 | -3 | 1.3 | 1
Cn1nnnc1SCCNS(=O)(=O)c1ccccc1 | -4 | 1 | 78* | 1 | 0.2
O=C(COc1ccc(Cl)cc1Cl)N(Cc1ccco1)C1CCS(=O)(=O)C1 (configuration not stated) | 28 | 0.7 | 31 | 1.2 | 0.7
SMILES | CYP2C9 inhib | CYP2C9 activ | CYP2C19 inhib | PLAP activator | CYP2C19 act
CCC(=O)Nc1cc(C(=O)OCC(=O)c2ccc(Cl)cc2Cl)ccc1C | -68 | 1.7 | 22 | 1.1 | 0.8
COc1ccc(C(=O)N2CCN=C2SCc2cccnc2)c(OC)c1 | 62* | 0.4 | 88* | 1.3 | 0.1
CCOC(=O)N1CCN(C(=O)C2CCN(S(=O)(=O)c3ccccc3)CC2)CC1 | -3 | 1 | 4 | 1.7 | 1
COc1ccc(NC(=O)CC2C(=O)N(CCc3ccccc3)C(=S)N2Cc2cccnc2)cc1 (configuration not stated) | 92* | 0.1 | 90* | 1.3 | 0.1
O=C(O)C1CCCCC1C(=O)Nc1ccccc1Nc1ccccc1 (configuration not stated) | 86* | 0.1 | 56* | 1.3 | 0.4
O=C1c2ccccc2C(=O)N1n1c(=O)[nH]c2ccccc2c1=O | 6 | 0.9 | 6 | 1 | 0.9
CCC1CCCCN1C(=O)CSc1nnc(-c2ccc(OC)cc2)o1 (configuration not stated) | 34 | 0.7 | 85* | 1.2 | 0.2
CCN(C(=O)c1cccs1)c1nnc(-c2ccncc2)s1 | 71* | 0.3 | 100* | 0.8 | 0
Cn1c(NC(=O)C2CC2)cc(=O)n(C)c1=O | -9 | 1.1 | -22 | 1 | 1.2
Cc1ccc(S(=O)(=O)N2CCCC2C(=O)NC2CCCCC2)cc1 (configuration not stated) | 30 | 0.7 | 77* | 1.2 | 0.2
C=CCn1c(SCC(=O)Nc2nccs2)nnc1-c1cc2cccc(OC)c2o1 | -73 | 1.7 | 9 | 1.1 | 0.9
C=CCc1ccccc1OCC(O)CN(C(C)C)C(C)C (configuration not stated) | 5 | 0.9 | 13 | 1.1 | 0.9
Cc1nn(-c2ccccc2)c(Oc2ccc(F)cc2)c1/C=N/n1cnnc1 | 60* | 0.4 | 56* | 1.2 | 0.4
CCOC(=O)CNC(=O)C1CCCN(c2ncccn2)C1 (configuration not stated) | -14 | 1.1 | 0 | 0.9 | 1
COc1ccc(CCC(=O)Nc2nc3c(s2)CN(C)CC3)cc1OC | 9 | 0.9 | 19 | 1.1 | 0.8
Cc1cc(C)cc(N(CC(=O)NC2CCC(C)CC2)S(=O)(=O)c2c(C)noc2C)c1 (configuration not stated) | 12 | 0.9 | 5 | 1.1 | 1
COC(=O)C1CCN(Cc2ccc(C)cc2)CC1 | 12 | 0.9 | 85* | 1.2 | 0.1
Cc1cc2oc(C(=O)N(Cc3ccco3)C3CCS(=O)(=O)C3)cc(=O)c2cc1Cl (configuration not stated) | 22 | 0.8 | -8 | 1.5 | 1.1
O=C(O)c1ccc(CSCc2ccccc2F)o1 | -1 | 1 | 3 | 0.9 | 1
CCCc1nnc(NC(=O)Cn2cnc3ccccc3c2=O)s1 | 6 | 0.9 | -1 | 1 | 1
Cc1nnc(NC(=O)C2CCCN(c3ncccn3)C2)s1 (configuration not stated) | 4 | 1 | 6 | 0.9 | 0.9
COc1cc(S(=O)(=O)Nc2ccccn2)ccc1F | -110 | 2.1* | 39 | 1.1 | 0.6
CCn1c(Cc2ccc(OC)cc2)nnc1SCC(=O)Nc1nc2ccccc2s1 | 20 | 0.8 | 18 | 1 | 0.8

Screens deposited in PubChem by Sanford-Burnham Center for Chemical Genomics.
